Measured values from PubChem BioAssay (NCI).
Compounds without any hit were thinned out: in the full panel of roughly 83,000, 20% have a hit.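 The endpoint reported here, percent growth, reads 100 for growth as untreated, 0 for no net growth and -100 for all cells dead.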 Values without a mark were called inactive. Active and inactive are the calls of the source. The calls were made as follows: active = growth percent below 10; inactive = the rest.

Test system: NCI-H460 lung
Assay: NCI-60 one-dose screen, 48 h (100 = growth as untreated, 0 = no growth, -100 = all killed)
Details: 10 µM unless noted

`C=CCSSc1ncnc2c1ncn2C1OC(CO)C(O)C1O` (stereo unspecified) was tested. Which growth did it give?
The growth was 43.3%.

With `Cc1ccc(NC(=O)C2CCC(CN3CCN(C)CC3)CC2)cc1Nc1nccc(-c2cccnc2)n1` (stereo unspecified) as the molecule, how does the growth read?
The growth was 101%.

With `COc1cc(/C=C/c2cc(O)c3cc(C(C)=O)c(=O)oc3c2)cc2c1O[C@]1(C)CC[C@@H](O)C(C)(C)[C@H]1C2` as the molecule, how does the growth read?
Its growth is 23%.

With `C=CC(=O)Nc1cccc(Nc2nc(SC)nc(-c3cccc([N+](=O)[O-])c3)c2C#N)c1` as the molecule, how does the growth read?
Its growth is 40.4%.

How did the growth turn out when `N#C/C(=C\c1ccc(-c2cc(C(F)(F)F)ccc2Cl)o1)c1nc(-c2ccco2)cs1` was run?
Its growth is 102%.

`COCCNc1ccc2c3c(cccc13)C(=O)N(CCN(C)C)C2=O` was tested. Which growth did it give?
The growth was -21.9% (active).

`C=CC(=O)Nc1cccc(-c2nc(SC)nc(NCc3ccccc3)c2C#N)c1` was tested. Which growth did it give?
Its growth is 84%.

Which growth does the source give for `COC(=O)c1cccc(NC(=O)c2ccc(-c3cccc(N)c3)o2)c1` here?
The growth was 102%.

For `N#Cc1c(-c2ccc(Cl)cc2)nc(N=Nc2c(O)[nH]c3ccc(Cl)cc23)nc1N1CCOCC1`, which growth is on record?
The growth was 98.4%.

Which growth does the source give for `N#CN1CCC[C@H]1C(=O)N1CCc2c(-c3[nH]nc4ncccc34)cccc21` here?
Its growth is 3.48% (active).

Test system: HOP-92 NSCLC
Assay: as above
Details: 10 µM unless noted

Which growth does the source give for `Nc1ccc(S(=O)(=O)O)c2ccc(N=Nc3ccc(N=Nc4ccc(S(=O)(=O)O)cc4)c4ccccc34)c(O)c12` here?
The growth was 102%.

With `CSc1ccc(-c2n[nH]nc2-c2cc3ccccc3s2)cc1` as the molecule, how does the growth read?
The growth was 70.3%.

Which growth does the source give for `COc1ccc(C(=O)COc2ccc(/C=C3\COc4ccc(OC)cc4C3=O)cc2)cc1` here?
The growth was 77.7%.

Which growth does the source give for `COc1cc(C=Nc2oc(-c3ccccc3)c(-c3ccccc3)c2C#N)cc(CN2CCCCC2)c1O` here?
Its growth is 103%.

How did the growth turn out when `O=C1CC[C@H](c2ccc(O)c3c2C(=O)[C@@H]2O[C@@H]2C3=O)c2cccc(O)c21` was run?
The growth was 38.4%.

For `C#CC(F)(F)[C@]1(O)CC[C@H]2[C@@H]3CCC4=CC(=O)CCC4=C3[C@@H](c3ccc(C(C)=O)cc3)C[C@@]21C`, which growth is on record?
The growth was -31.7% (active).

For `O=C(Cc1ccccc1Nc1c(Cl)cccc1Cl)NN1C(=O)/C(=C/c2ccc(Br)cc2)SC1=S`, which growth is on record?
Its growth is 103%.

`Cc1nn(-c2cc(=O)[nH]c3ccccc23)c(N)c1C#N` was tested. Which growth did it give?
The growth was 106%.

How did the growth turn out when `CCn1c(Cc2ccccc2Nc2c(Cl)cccc2Cl)nnc1SCC(=O)NN1C(=O)/C(=C/c2cc(OC)c(O)c(OC)c2)SC1=S` was run?
Its growth is 11.1%.

Which growth does the source give for `Cc1cc(C)nc(SC2=C(Nc3cc(Cl)ccc3O)C(=O)N(Cc3ccccc3)C2=O)n1` here?
The growth was 42.9% [30 µM].

For `CCN(CC)c1ccc(/C=N\NC(=O)/C=C/C=C/c2ccc3c(c2)OCO3)c(O)c1`, which growth is on record?
The growth was 48.4%.

`N#Cc1cnn(-c2nc3c(Cl)cccc3s2)c1N` was tested. Which growth did it give?
The growth was 38.8%.

For `COc1ccc(S(=O)(=O)N2CC3(COC3)C2)cc1NC(=O)c1[nH]c(C)c2c1CCCCC2=O`, which growth is on record?
The growth was 48.2%.

Which growth does the source give for `Cn1cc(C(=O)c2nc(-c3c[nH]c4ccc(F)cc34)no2)c2cc(F)ccc21` here?
Its growth is 85.5%.

`O=C1C=C(OCC=C(Cl)Cl)C(=O)c2ccccc21` was tested. Which growth did it give?
The growth was 73.7%.

With `Cc1cc(C)nc(SC2=C(Nc3cccc(Cl)c3)C(=O)N(Cc3ccccc3)C2=O)n1` as the molecule, how does the growth read?
The growth was -7.47% [30 µM] (active).

For `O=c1cc(CSc2nnc(-c3ccc(F)cc3)o2)c2ccc3ccccc3c2o1`, which growth is on record?
The growth was 92.2%.

`CCCn1c(=O)[nH]c(N)c([C@H]2c3ccccc3Oc3[nH]c(=O)n(CCC)c(=O)c32)c1=O` was tested. Which growth did it give?
Its growth is 102%.

Which growth does the source give for `O=C(CCN1C(=O)/C(=C/c2ccc(Cl)cc2)SC1=S)NCCCN1CCOCC1` here?
Its growth is 102%.

Which growth does the source give for `Cc1nc2ccccc2n1C(=O)C[C@@H]1NC(=S)NC1=O` here?
Its growth is 123%.

With `O=C(N=Nc1c(O)[nH]c2ccc(Br)cc12)c1cc(-c2ccccc2)on1` as the molecule, how does the growth read?
Its growth is 96.8%.

Which growth does the source give for `C=C(C)C(=O)Nc1ccc(NC(C)C)cc1` here?
The growth was 143%.

Which growth does the source give for `CC(O)CN1CC(O)=C(c2nc3ccccc3s2)C1=N` (stereo unspecified) here?
Its growth is 88.1%.

With `O=c1c2c3c(sc2nc(N/N=C/c2cn(-c4ccccc4)nc2-c2ccc(Cl)cc2)n1Cc1ccccc1)CCCC3` as the molecule, how does the growth read?
Its growth is 74.2%.

With `COc1cccc(-c2nn(C(C)(C)C)cc2-c2ccnc(NCCCNS(=O)(=O)c3ccc(C)cc3)c2)c1` as the molecule, how does the growth read?
Its growth is 114%.

Which growth does the source give for `CSc1nc(Nc2cccc(NC(=O)CCl)c2)c(C#N)c(-c2cccc([N+](=O)[O-])c2)n1` here?
The growth was 40.7%.
